# Results taken from PubChem BioAssay (EPA / NIEHS).
# Inconclusive results are not listed. Where a structure was tested more than once in an assay, its records may differ in their call. Calls of active or inactive are those of the source. How the source made its calls: active means hit-call score of the fitted dose curve at least 0.9, where 1 is the maximum; inconclusive means response in the unintended direction; inactive means score below 0.9.
# Molecular target: Retinoic acid receptor RXR-alpha (Homo sapiens) (UniProt P19793)
# Assay: ATG_RXRa_TRANS: Attagene TRANS-FACTORIAL HepG2 Assay for human Retinoid X Receptor alpha (RXRa) (AID 2283012)
# Description: ATG_TRANS is a cell-based, multiplexed-readout assay that uses HepG2, a human liver cell line, with measurements taken at 24 hours after chemical dosing in a 24-well plate.ATG_RXRa_TRANS is one of 30 assay component(s) measured or calculated from the ATG_TRANS assay. It is designed to make measurements of mRNA induction, a form of inducible reporter, as detected with fluorescence intensity signals by Reverse transcription polymerase chain reaction (RT-PCR) and Capillary electrophoresis technology.Data from the assay component ATG_RXRa_TRANS was analyzed into 1 assay endpoint. This assay endpoint, ATG_RXRa_TRANS, was analyzed in the positive analysis fitting direction relative to DMSO as the negative control and baseline of activity. Using a type of inducible reporter, measures of mRNA for gain-of-signal activity can be used to understand the reporter gene at the transcription factor-level as they relate to the gene RXRA. Furthermore, this assay endpoint can be referred to as a primary readout, because this assay has produced multiple assay endpoints where this one serves a reporter gene function. To generalize the intended target to other relatable targets, this assay endpoint is annotated to the nuclear receptor intended target family, where the subfamily is non-steroidal.
# Human liver HepG2 cells are transiently transfected with multiple reporter transcription units (MRTUs) in 6-well plates using FuGene 6 reagent (Roche; 3 ml FuGene/1 mg DNA). The MRTU constructs are regulated by a cis-regulating element (promoter). […] A major difference between the CIS and TRANS system is that in CIS activities of endogenous TFs are measured, whereas the TRANS assay evaluates changes in activities of exogenous, chimeric NR-Gal4 proteins. […] At the end of 24 hour incubation, total RNA was isolated using TriZol reagent (Invitrogen). The isolated RNA is then reverse-transcribed using oligo(dT) primer and Mo-MLV reverse transcriptase (Invitrogen) with DNAse I (Ambion) treatment for 30 min. The one-tenth of the produced cDNA was amplified by PCR using Taq DNA polymerase (Invitrogen) and two reporter sequence-specific primers. The PCR products were fluorescently labeled by primer extension with 6-arboxyfluorescein (6-FAM) 5'-labeled reporter sequence-specific primer (2 min at 95 C, 20 s at 68 C and 10 min at 72 C) and these products were digested with 5U of HpaI (New England Biolabs) for 2h at 37 C. The fragments were purified using Qiaquick PCR columns (Qiagen), analyzed on an ABI 3130xL genetic analyzer (Applied Biosystems) with peak positions identified by using a set of X-rhodamine (ROX)-labeled MapMarker1000 molecular weight standards (BioVentures). The raw capillary electrophoresis data was processed using Attagraph software (Attagene).
# Sequence of Retinoic acid receptor RXR-alpha (Homo sapiens) (P19793 whole entry, looked up): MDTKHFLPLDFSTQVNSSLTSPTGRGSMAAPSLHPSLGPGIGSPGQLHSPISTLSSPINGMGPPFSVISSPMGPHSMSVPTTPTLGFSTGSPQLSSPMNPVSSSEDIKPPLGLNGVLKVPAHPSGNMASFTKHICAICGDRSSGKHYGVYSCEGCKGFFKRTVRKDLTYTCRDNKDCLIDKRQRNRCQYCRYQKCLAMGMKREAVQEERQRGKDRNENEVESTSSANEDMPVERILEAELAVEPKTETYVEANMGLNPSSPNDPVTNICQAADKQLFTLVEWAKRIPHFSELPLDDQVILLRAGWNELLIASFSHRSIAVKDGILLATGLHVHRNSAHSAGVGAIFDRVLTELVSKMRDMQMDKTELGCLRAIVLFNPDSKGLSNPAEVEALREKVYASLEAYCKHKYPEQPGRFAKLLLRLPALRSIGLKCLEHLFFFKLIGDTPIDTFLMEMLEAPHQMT
SMILES,AC50,outcome
OCc1ccccc1,5.67 µM (active),inactive
CCCc1ccccc1,,inactive
C[Si](C)(C)C(F)(F)C(F)(F)C(F)(F)F,,inactive
CCCCCCCCN(C)C,,inactive
COc1cc2c(c(OC)c1OC)-c1ccc(OC)c(=O)cc1[C@@H](NC(C)=O)CC2,,inactive
FC(F)(F)C(F)(F)C(F)(F)C(F)(F)C(F)(F)C(F)(F)I,,inactive
CC(C)c1nnc2ccc(-c3ocnc3-c3cc(F)ccc3F)cn12,,inactive
C=CCc1cc(S(=O)(=O)c2ccc(O)c(CC=C)c2)ccc1O,,inactive
OC[C@H]1O[C@@](CO)(O[C@H]2O[C@H](CO)[C@@H](O)[C@H](O)[C@H]2O)[C@@H](O)[C@@H]1O,,inactive
Cc1ccc(S(=O)(=O)NC(=O)NN2CCCCCC2)cc1,,inactive
CCc1ccc(O)c(C(C)(C)C)c1,39.9 µM (active),
CCCOc1ccc(S(=O)(=O)N2CCN(CC)CC2)cc1-c1nc2c(CC)n(Cc3ccccn3)nc2c(=O)[nH]1,,inactive
OCCC(F)(F)C(F)(F)C(F)(F)C(F)(F)F,,inactive
CCCCCCOC(=O)CC(CC(=O)OCCCCCC)(OC(=O)CCC)C(=O)OCCCCCC,,inactive
CCOc1ccc2[nH]cc(C(=O)NCc3ccccc3)c(=O)c2n1,,inactive
CCCC(CCC)C(=O)O,,inactive
O=C(O)[C@H](O)[C@@H](O)C(=O)O,,inactive
c1ccc2cc3ccccc3cc2c1,,inactive
c1ccc2ncccc2c1,,inactive

SMILES,AC50,outcome
NNC(=O)c1ccncc1,,inactive
OCc1c[nH]c2ccccc12,,inactive
OCCOCCOCCO,,inactive
CCCCCCCC1CCC(=O)O1 (stereo not given),,inactive
CCCCCCCC/C=C\CCCCCCCC(=O)OC[C@@H](O)[C@H]1OC[C@H](O)[C@H]1O,,inactive
O=C(O)c1cccc(C[C@@H]2COc3ccc(OCc4nc5cc(F)ccc5s4)cc3[C@@H]2O)c1,,inactive
Cc1nccn1-c1ccc(Sc2cccc(C3(C(N)=O)CCOCC3)c2)cc1,,inactive
CCOC(N)=O,,inactive
CCCCCCCCCCCCCCCCOS(=O)(=O)O,,inactive
CCCCCCCCCCCCCCO,,inactive
Cc1cccc(O)c1C,,inactive
O=C(O)CO,6.77 µM (active),inactive
C=CN1CCCC1=O,,inactive
OCCNCCO,,inactive
FC(F)(F)COC(OCC(F)(F)F)OCC(F)(F)F,,inactive
NC(N)=O,,inactive
O=C1CN(N=Cc2ccc([N+](=O)[O-])o2)C(=O)N1,,inactive
CCN(CC)C(=S)SSC(=S)N(CC)CC,,inactive
C[C@@H](Oc1ccc(CNC(=O)c2cccnc2Oc2ccc3c(c2)OCO3)c(F)c1)C(=O)O,,inactive
